From PubChem BioAssay
HEK293 tox: cytotoxic in the GLP-1 receptor inverse agonist counter-screen; HEK293 cAMP-luciferase reporter cells, luminescence, 24 h; Potency, µM (top dose mostly 38.3 µM), most hits filed as inhibitors; 410,000 compounds, 0.13% hits; AID 624418;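 note: loss of luciferase light is scored as toxicity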
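To flag toxic compounds, the library was rerun on cells for 24 hr at 37 deg C and 5% CO2. Viability-linked luminescence was captured 12 min after adding luciferase detection reagent.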
GLP-1R inv ag: acts as inverse agonist at human GLP-1 receptor; HEK293 GLP-1R CRE-luciferase, luminescence, 24 h; GLP-1R form is constitutively active; Potency, µM (titrated, usually from 38.3 µM), usual class: inhibitors; 410,000 compounds, 1.6% hits; note: nearly all actives have a fitted effect of over 55% in size
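Stable HEK293 clone (constitutively active GLP-1R + cAMP-response luciferase); 200 cells/uL plated, 12 h pre-culture, compound 24 hr, 37 deg C/5% CO2; detection reagent 12 min RT; luminescence.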
PTHR1 agonist: activates the human parathyroid hormone receptor PTHR1. Potency, µM (top dose mostly 115 µM), hits mostly activators. 410,000 compounds, 0.075% hits. HEK293 GP2 PTHR1 cells, GloSensor cAMP luminescence, 1 h. Q03431; note: nearly all actives have a fitted effect of over 55% in size
Target sequence (Q03431 whole entry, looked up): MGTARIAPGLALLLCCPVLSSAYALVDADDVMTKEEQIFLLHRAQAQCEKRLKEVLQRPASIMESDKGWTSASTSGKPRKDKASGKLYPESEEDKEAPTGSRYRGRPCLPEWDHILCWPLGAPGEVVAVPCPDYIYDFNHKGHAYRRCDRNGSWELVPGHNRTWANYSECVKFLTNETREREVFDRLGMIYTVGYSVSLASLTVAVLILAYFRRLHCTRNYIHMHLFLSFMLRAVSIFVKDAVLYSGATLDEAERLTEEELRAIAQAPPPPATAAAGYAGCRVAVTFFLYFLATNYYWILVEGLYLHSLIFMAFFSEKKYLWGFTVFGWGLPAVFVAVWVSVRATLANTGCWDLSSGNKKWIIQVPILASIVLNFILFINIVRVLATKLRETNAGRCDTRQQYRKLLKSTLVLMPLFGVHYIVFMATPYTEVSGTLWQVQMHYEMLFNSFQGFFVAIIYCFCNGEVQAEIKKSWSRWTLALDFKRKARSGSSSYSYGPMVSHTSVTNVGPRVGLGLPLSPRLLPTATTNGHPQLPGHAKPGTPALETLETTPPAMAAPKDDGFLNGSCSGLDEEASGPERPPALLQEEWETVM
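HEK-293-derived GP2 cells expressing PTHR1 and a GloSensor cAMP reporter, 3,000/well, plated overnight, given luciferin plus IBMX (each 0.5 mM as added) for 1 h at 37 °C, then compound for 1 h at 37 °C. Luminescence was read after 15 min at room temperature.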
GLP-1R agonist: agonists of human GLP-1 receptor; P43220; HEK293 GLP-1R CRE-luciferase, luminescence, 4-6 h; cells express a hypersensitive GLP-1R form; Potency, µM (top dose mostly 45.6 µM), usual class: activators; 380,000 compounds, 0.007% hits
A number is an active result. A selection: hits, their analogues and other compounds. The true share with any hit is near 1.7%. Calls come from the whole dose curve; as a rule, active = well fitted curve in the direction sought with a large enough effect; inconclusive = small, poorly fitted or top-dose-only effect, or another doubt; inactive = no such curve, though single readings can be large; an effect the other way counts as inactive or inconclusive.

For CCOC(=O)c1cnc(-n2nc(C)cc2C)nc1NC(C)c1ccccc1 (centres undefined) the results were HEK293 tox inconclusive, GLP-1R inv ag 2.5µM, PTHR1 agonist inactive and GLP-1R agonist inactive.
CC(C)c1ccc(/C=C2\SC(=S)N(CCC(=O)NCCCn3ccnc3)C2=O)cc1 was read as HEK293 tox inconclusive, GLP-1R inv ag 2.5µM, PTHR1 agonist inconclusive and GLP-1R agonist inactive.
`CCCSCCCNC(=O)CN1C(=O)COc2ccc(S(=O)(=O)N3CCC(C)CC3)cc21` gave HEK293 tox inactive, GLP-1R inv ag inactive, PTHR1 agonist inactive and GLP-1R agonist inactive.
For Cc1ccc(C)c(NC(=O)C2CCCN(S(=O)(=O)c3cccc4nsnc34)C2)c1 (centres undefined) the results were HEK293 tox inactive, GLP-1R inv ag inactive, PTHR1 agonist inactive and GLP-1R agonist inactive.
Screening CN(C)C1(CNC(=O)C2CCN(S(=O)(=O)c3cc(Cl)ccc3Cl)CC2)CCCCC1 returned HEK293 tox inconclusive, GLP-1R inv ag 10µM, PTHR1 agonist inactive and GLP-1R agonist inactive.
`CCOC(=O)C(=CNc1ccc(-c2ccco2)c(Cl)c1)C(=O)OCC` gave HEK293 tox inactive, GLP-1R inv ag inactive, PTHR1 agonist inactive and GLP-1R agonist inactive.
For CCCN(CC(=O)Nc1ccccc1OC)C(=O)c1cc(-c2cccs2)nn1-c1ccccc1 the results were HEK293 tox inactive, GLP-1R inv ag 11.2µM, PTHR1 agonist inactive and GLP-1R agonist inactive.
Screening CC(C)c1ccc(NC2CCCN(C(=O)CC3CCCC3)C2)cc1 (centres undefined) returned HEK293 tox inactive, GLP-1R inv ag 6.3µM, PTHR1 agonist inactive and GLP-1R agonist inactive.
`CCN(CC)CC(O)c1ccc2ccc3ccc(O)cc3c2c1` (centres undefined) gave HEK293 tox inconclusive, GLP-1R inv ag 11µM, PTHR1 agonist inactive and GLP-1R agonist inactive.
`COC(=O)C=CC(=NNc1ccccc1)c1ccccc1` gave HEK293 tox inactive, GLP-1R inv ag 7.9µM, PTHR1 agonist inactive and GLP-1R agonist inconclusive.
Screening Cc1ccc(C(=O)N/C(=C\c2ccc(-c3cc(Cl)ccc3Cl)o2)C(=O)NCc2cccnc2)cc1 returned HEK293 tox inactive, GLP-1R inv ag inconclusive, PTHR1 agonist inactive and GLP-1R agonist inactive.
COc1cccc(N2CCN(C(=O)c3cc4c(=O)n(Cc5cccs5)ccc4nc3C)CC2)c1 was read as HEK293 tox inactive, GLP-1R inv ag inactive and PTHR1 agonist inactive.
Screening COc1ccccc1OCCCCN1CCN(C(c2ccccc2)c2ccccc2)CC1 returned HEK293 tox inconclusive, GLP-1R inv ag 4.5µM, PTHR1 agonist inactive and GLP-1R agonist inactive.
`S=C(Nc1ccc(Cl)cc1)NC1CC2CCC(C1)N2Cc1ccccc1` (centres undefined) gave HEK293 tox inactive, GLP-1R inv ag 7.1µM, PTHR1 agonist inactive and GLP-1R agonist inactive.
`COc1ccc(-c2ocnc2C(=O)NCc2nn(-c3ccccc3)nc2C)cc1` gave HEK293 tox inactive, GLP-1R inv ag 10µM, PTHR1 agonist inactive and GLP-1R agonist inactive.
For CN(CC(=O)NC(=O)NCc1ccccc1)Cc1ccc(Cl)cc1 the results were HEK293 tox inactive, GLP-1R inv ag inconclusive, PTHR1 agonist inactive and GLP-1R agonist inactive.
`C/C(=N\NC(=O)c1cc(C)nc2ccccc12)c1ccccn1` gave HEK293 tox 3.16µM, GLP-1R inv ag inconclusive, PTHR1 agonist inactive and GLP-1R agonist inactive.
Screening CC1=C(c2ccc(C(C)C)cc2)S(=O)(=O)NC1=NCc1ccccc1Br returned HEK293 tox inactive, GLP-1R inv ag inconclusive and PTHR1 agonist inactive.
For CC(C)COc1ccc(C(=O)Nc2nnc(S(=O)(=O)N(C)Cc3ccco3)s2)cc1 the results were HEK293 tox inactive, GLP-1R inv ag inactive and PTHR1 agonist inactive.
O=C1Nc2ccc(Br)cc2/C1=C/C1CC=CCC1 (centres undefined) was read as HEK293 tox inactive, GLP-1R inv ag 4.5µM, PTHR1 agonist inactive and GLP-1R agonist inactive.
For Cc1cccc(/C=N/Nc2ccc3ccccc3n2)c1 the results were HEK293 tox inconclusive, GLP-1R inv ag 10µM, PTHR1 agonist inactive and GLP-1R agonist inactive.
CCc1ccc(-n2c(=O)c3c4c(sc3n(CC(=O)c3ccc(F)cc3)c2=O)CCC4)cc1 was read as HEK293 tox inactive, GLP-1R inv ag inactive and PTHR1 agonist inactive.
`Clc1ccc(OCCN2CCCCC2)cc1Cl` gave HEK293 tox inactive, GLP-1R inv ag inactive, PTHR1 agonist inactive and GLP-1R agonist inactive.
Screening Cc1ccc(NC(=O)C(NC2CCCc3ccccc32)c2ccccc2)c([N+](=O)[O-])c1 (centres undefined) returned HEK293 tox inactive, GLP-1R inv ag 4µM, PTHR1 agonist inactive and GLP-1R agonist inactive.
Screening CCc1ccc(NC(=O)CN2C(=O)C(c3ccc(C)cc3)=NC23CCCCC3)cc1 returned HEK293 tox inactive, GLP-1R inv ag 11µM and PTHR1 agonist inactive.
Screening O=C1Nc2ccccc2/C1=N\N=C\c1ccc(O)c(O)c1 returned HEK293 tox 11.2µM, GLP-1R inv ag inactive, PTHR1 agonist inactive and GLP-1R agonist inactive.
`CCOC(=O)Cn1c(=O)oc2cc(S(=O)(=O)Nc3cc(OC)cc(OC)c3)ccc21` gave HEK293 tox inactive, GLP-1R inv ag inactive and PTHR1 agonist inactive.
Cc1onc(-c2c(Cl)cccc2Cl)c1C(=O)Nc1ccc(Cl)cn1 was read as HEK293 tox inactive, GLP-1R inv ag 1.8µM, PTHR1 agonist inactive and GLP-1R agonist inactive.
For OC[C@H]1O[C@@H](n2cnc3c2NC=NC[C@H]3O)C[C@@H]1O the results were GLP-1R agonist inactive.
For COc1cccc(NC(=O)CN(C)C(=O)c2cc(-c3ccc(F)cc3)nc3ccccc23)c1 the results were HEK293 tox inconclusive, GLP-1R inv ag 7.1µM, PTHR1 agonist inactive and GLP-1R agonist inactive.
O=C(Cc1ccc(Cl)cc1)c1c[nH]c(C(=O)NCc2cccnc2)c1 was read as HEK293 tox inconclusive, GLP-1R inv ag 2.8µM, PTHR1 agonist inactive and GLP-1R agonist inactive.
`Cc1cc(NCCCN2CCOCC2)n2nc(C)c(-c3ccccc3)c2n1` gave HEK293 tox inactive, GLP-1R inv ag 4.5µM, PTHR1 agonist inactive and GLP-1R agonist inactive.
`CC(C)N(CCNCC(O)COc1ccc(C(C)(C)c2ccccc2)cc1)C(C)C` (centres undefined) gave HEK293 tox inconclusive, GLP-1R inv ag 4µM, PTHR1 agonist inactive and GLP-1R agonist inactive.
Screening Cc1ccc(-c2nnc(CSc3nnc(COc4cccc5ccccc45)n3-c3ccccc3)o2)cc1 returned HEK293 tox inactive, GLP-1R inv ag 11µM, PTHR1 agonist inactive and GLP-1R agonist inactive.
`CCn1nc(-c2ccccc2)c(-c2ccccc2)c(C(=O)Nc2ccccc2C(N)=O)c1=O` gave HEK293 tox inactive, GLP-1R inv ag inactive and PTHR1 agonist inactive.
Screening CC1=NN(C(=O)COc2ccc(C)c(C)c2)C(O)(c2ccc(Cl)cc2)C1 (centres undefined) returned HEK293 tox inactive, GLP-1R inv ag 13µM, PTHR1 agonist inactive and GLP-1R agonist inactive.
